Measured values published in PubChem BioAssay.
Active and inactive are the calls of the source. Unless noted, no rule for the calls is given here.

Legend:
[1] = anti-His antibody binders, primary screen, artefact control for SMM control protein annotation, biochemical, small-molecule microarray, 635 nm fluorescence (AID 1128); settings: anti-His Alexa647 antibody binding, higher = more signal;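 also: score merges feature fluorescence with signal-to-noise for each printed compound spot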
[2] = system: Human papillomavirus type 1a E7 protein (residues 1-88); assay: HPV1a E7 small-molecule binders, primary screen, biochemical, small-molecule microarray, residues 1-88, 635 nm (AID 1129); settings: small-molecule microarray binding, fluorescence 635 nm; higher = more signal
[3] = molecular target: Focal adhesion kinase 1 (Homo sapiens) (UniProt Q05397); assay: small-molecule microarray binders of FAK, primary screen, biochemical, 635/667 nm fluorescence, BSA, DTT (AID 1130); settings: PTK2 binding, 635 nm fluorescence, higher = more signal;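 also: composite of spot emission at 667 nm and signal to noise over triplicate slides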
[4] = system: Fibrinogen (Alexa647-labelled); assay: fibrinogen binders on compound microarrays, profiling panel, artefact control for SMM control-protein annotation, biochemical, small-molecule microarray, 635/667 nm fluorescence (AID 1131); settings: fibrinogen-A647 binding fluorescence, higher = more signal;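 also: z-score merges 667 nm fluorescence with per-spot signal-to-noise over triplicate slides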
[5] = molecular target: Follistatin (Homo sapiens) (UniProt P19883); assay: follistatin binders on small-molecule microarrays, primary screen, biochemical, small-molecule microarray, 635/667 nm fluorescence (AID 1132); settings: FST binding, 635 nm fluorescence, higher = more signal
[6] = molecular target: Fibroblast growth factor 2 (Homo sapiens) (UniProt P09038); assay: FGF2 binders on small-molecule microarrays, primary screen, biochemical, small-molecule microarray, 635/667 nm fluorescence (AID 1133); settings: small-molecule microarray binding, FGF2, fluorescence 635/667; higher = more signal
[7] = mitochondrial membrane potential change in A549 cells, profiling panel, cell-based, JC-1 fluorescence, basal, 24 h, 100 nL (AID 1138); settings: higher = more signal;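 also: A549 lung adenocarcinoma cells under basal conditions with no added stimulus; test concentration not given here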
Lefty1 = Lefty1 binders on small-molecule microarrays, primary screen, biochemical, small-molecule microarray, 635/667 nm fluorescence (AID 1139); settings: small-molecule microarray binding, fluorescence 635/667; higher = more signal
[8] = system: wheat germ agglutinin (Triticum aestivum), Alexa647-labelled; assay: wheat germ agglutinin binders on compound microarrays, profiling panel, artefact control for SMM control-protein annotation, biochemical, small-molecule microarray, 635/667 nm fluorescence (AID 1140); settings: WGA-A647 binding, 635 nm fluorescence, higher = more signal;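 also: score merges 667 nm feature emission with signal to noise over triplicate slides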
[9] = molecular target: Luciferin 4-monooxygenase (Photinus pyralis) (UniProt P08659); assay: firefly luciferase enzyme inhibitors, primary screen, biochemical, luminescence, purified enzyme, 2006 set (AID 1141); settings: SteadyGlo luminescence, 30 min, higher = more signal, called active from +8 up or from −8 down;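 also: cell-free assay with purified firefly luciferase at 100 ng per well in PBS; test concentration not given here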
[10] = system: Wnt5a (protein binding on small-molecule microarray); assay: Wnt5a binders on small-molecule microarray, primary screen, biophysical, 635/667 nm fluorescence (AID 1142); settings: 635 nm fluorescence, higher = more signal;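 also: fluorescence read at 667 nm with signal to noise per printed feature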
[11] = cell viability in Huh7 cells, primary screen, cytotoxicity control for HCV replication inhibitor project, CellTiter-Glo luminescence, basal, 48 h (AID 1143); settings: Huh7 HCV replicon, higher = more signal, called active from +8 up or from −8 down;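 also: Huh7 hepatoma cells carrying a hepatitis C replication reporter with no stimulus; test concentration not given here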
[12] = P. aeruginosa biofilm formation inhibitors, primary screen, PAO1 strain, BacTiter-Glo luminescence, LB-PBS (AID 1144); settings: 12 h, higher = more signal
[13] = CREB reporter modulators without forskolin, primary screen, cell-based, PC12, CRE-LacZ reporter, unstimulated (AID 1145); settings: no forskolin, luminescence, 4.5 h, higher = more signal, called active from +8 up or from −8 down
[14] = CREB reporter modulators under forskolin, primary screen, cell-based, PC12, CRE-LacZ reporter, forskolin-stimulated (AID 1146); settings: luminescence, 4.5 h, higher = more signal, called active from +8 up or from −8 down;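 also: PC12 cells with 6xCRE LacZ reporter stimulated by forskolin 10 µM; beta-galactosidase reporter signal reflecting CREB driven transcription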
[15] = molecular target: Streptavidin (Streptomyces avidinii) (UniProt P22629); assay: streptavidin binders on small-molecule microarray, primary screen, artefact control for SMM compound annotation, biophysical, 635/667 nm fluorescence (AID 1147); settings: streptavidin binding, higher = more signal;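 also: signal reflects streptavidin binding to arrayed compounds as a control protein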
[16] = small-molecule binders of probe aInhba, primary screen, biochemical, small-molecule microarray, 635/667 nm fluorescence (AID 1148); settings: higher = more signal;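 also: score merges 667nm spot fluorescence with signal-to-noise for antibody binding to printed compounds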
Torsin-1A (Homo sapiens) [17] = molecular target: Torsin-1A (Homo sapiens) (UniProt O14656); assay: torsin A binders from cell lysate, primary screen, small-molecule microarray, wild-type, 635/667 nm (AID 1149); settings: COS7 hTOR1A-WT lysate, 635 nm fluorescence, higher = more signal
Torsin-1A (Homo sapiens) [18] = molecular target: Torsin-1A (Homo sapiens) (UniProt O14656); assay: small-molecule binders of mutant TOR1A in lysate, primary screen, cell lysate, small-molecule microarray, COS7 lysate, 635/667 nm fluorescence (AID 1150); settings: COS7 hTOR1A mutant lysate, 635 nm fluorescence, higher = more signal;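 also: score pools 667 nm emission and signal to noise measuring lysate protein binding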
[19] = system: Sonic hedgehog protein (Shh); assay: small-molecule binders of Shh protein, primary screen, biochemical, small-molecule microarray, 635/667 nm fluorescence (AID 1151); settings: small-molecule microarray binding, 635 nm fluorescence; higher = more signal;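 also: Shh protein binding to compounds spotted on small-molecule microarray slides; score combines spot fluorescence intensity with signal-to-noise across triplicate slides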

Sequence of Streptavidin (Streptomyces avidinii) (P22629 whole entry, looked up): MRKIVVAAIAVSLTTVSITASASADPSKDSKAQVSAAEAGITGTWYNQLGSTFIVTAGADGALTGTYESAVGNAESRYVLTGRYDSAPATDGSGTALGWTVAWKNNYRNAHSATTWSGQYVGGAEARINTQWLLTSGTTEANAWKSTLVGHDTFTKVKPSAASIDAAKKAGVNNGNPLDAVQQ
Sequence of Follistatin (Homo sapiens) (P19883 whole entry, looked up): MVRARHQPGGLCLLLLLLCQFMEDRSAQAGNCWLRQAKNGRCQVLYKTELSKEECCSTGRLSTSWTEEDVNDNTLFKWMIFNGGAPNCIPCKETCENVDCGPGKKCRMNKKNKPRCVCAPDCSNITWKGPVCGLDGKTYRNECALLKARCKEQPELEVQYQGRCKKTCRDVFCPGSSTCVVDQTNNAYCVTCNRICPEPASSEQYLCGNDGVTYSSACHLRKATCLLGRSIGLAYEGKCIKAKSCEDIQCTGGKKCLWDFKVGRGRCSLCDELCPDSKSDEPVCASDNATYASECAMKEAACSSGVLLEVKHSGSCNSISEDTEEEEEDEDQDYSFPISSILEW
Sequence of Torsin-1A (Homo sapiens) (O14656 whole entry, looked up): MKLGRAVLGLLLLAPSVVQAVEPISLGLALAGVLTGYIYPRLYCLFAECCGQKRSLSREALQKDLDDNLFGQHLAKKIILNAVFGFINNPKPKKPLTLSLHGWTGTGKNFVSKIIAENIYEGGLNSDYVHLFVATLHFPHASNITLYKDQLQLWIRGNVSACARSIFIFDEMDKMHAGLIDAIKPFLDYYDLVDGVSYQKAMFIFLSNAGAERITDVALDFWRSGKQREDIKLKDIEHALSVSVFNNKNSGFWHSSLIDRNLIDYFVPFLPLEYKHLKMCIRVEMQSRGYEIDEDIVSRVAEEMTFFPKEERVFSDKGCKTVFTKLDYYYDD
Sequence of Luciferin 4-monooxygenase (Photinus pyralis) (P08659 whole entry, looked up): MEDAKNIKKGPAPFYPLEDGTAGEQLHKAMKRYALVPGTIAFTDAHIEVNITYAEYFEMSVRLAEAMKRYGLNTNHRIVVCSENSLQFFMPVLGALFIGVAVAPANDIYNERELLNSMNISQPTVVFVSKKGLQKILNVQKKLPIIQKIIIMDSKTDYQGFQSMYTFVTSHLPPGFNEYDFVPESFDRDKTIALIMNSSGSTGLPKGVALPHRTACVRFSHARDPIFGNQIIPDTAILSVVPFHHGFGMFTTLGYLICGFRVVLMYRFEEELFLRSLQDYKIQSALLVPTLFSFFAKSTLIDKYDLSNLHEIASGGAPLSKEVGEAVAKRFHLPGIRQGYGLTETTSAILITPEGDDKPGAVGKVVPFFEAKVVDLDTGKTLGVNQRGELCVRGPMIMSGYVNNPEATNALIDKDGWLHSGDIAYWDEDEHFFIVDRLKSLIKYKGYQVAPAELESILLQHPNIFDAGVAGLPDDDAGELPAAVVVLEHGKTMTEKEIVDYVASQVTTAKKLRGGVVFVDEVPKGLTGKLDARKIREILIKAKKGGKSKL
Sequence of Focal adhesion kinase 1 (Homo sapiens) (Q05397 whole entry, looked up): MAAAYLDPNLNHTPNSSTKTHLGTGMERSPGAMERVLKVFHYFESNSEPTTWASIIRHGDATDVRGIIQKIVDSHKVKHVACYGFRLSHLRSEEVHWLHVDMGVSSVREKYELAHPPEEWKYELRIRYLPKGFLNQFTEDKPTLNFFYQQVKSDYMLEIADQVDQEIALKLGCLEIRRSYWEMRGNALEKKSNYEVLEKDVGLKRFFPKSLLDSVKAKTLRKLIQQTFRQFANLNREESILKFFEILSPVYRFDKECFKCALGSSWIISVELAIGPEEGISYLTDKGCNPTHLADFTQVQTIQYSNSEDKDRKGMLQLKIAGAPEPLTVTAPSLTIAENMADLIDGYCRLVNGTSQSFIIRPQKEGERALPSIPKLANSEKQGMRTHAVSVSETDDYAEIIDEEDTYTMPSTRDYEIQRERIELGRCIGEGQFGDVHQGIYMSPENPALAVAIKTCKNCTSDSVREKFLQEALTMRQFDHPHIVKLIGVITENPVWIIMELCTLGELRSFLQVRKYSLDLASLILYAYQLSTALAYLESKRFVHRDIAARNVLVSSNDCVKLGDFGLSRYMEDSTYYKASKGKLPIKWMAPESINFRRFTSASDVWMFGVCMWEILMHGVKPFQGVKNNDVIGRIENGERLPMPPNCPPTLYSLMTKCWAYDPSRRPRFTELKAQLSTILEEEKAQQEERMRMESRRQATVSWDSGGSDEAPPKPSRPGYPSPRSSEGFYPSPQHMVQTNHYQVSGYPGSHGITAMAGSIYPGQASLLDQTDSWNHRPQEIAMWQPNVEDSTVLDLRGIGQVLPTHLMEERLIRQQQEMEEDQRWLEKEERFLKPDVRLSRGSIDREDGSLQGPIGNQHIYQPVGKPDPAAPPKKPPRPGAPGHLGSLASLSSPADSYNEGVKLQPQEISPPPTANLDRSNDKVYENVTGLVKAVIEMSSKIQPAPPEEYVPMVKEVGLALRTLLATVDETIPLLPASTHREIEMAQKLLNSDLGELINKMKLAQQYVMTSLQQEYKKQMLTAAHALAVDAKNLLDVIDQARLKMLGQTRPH
Sequence of Fibroblast growth factor 2 (Homo sapiens) (P09038 whole entry, looked up): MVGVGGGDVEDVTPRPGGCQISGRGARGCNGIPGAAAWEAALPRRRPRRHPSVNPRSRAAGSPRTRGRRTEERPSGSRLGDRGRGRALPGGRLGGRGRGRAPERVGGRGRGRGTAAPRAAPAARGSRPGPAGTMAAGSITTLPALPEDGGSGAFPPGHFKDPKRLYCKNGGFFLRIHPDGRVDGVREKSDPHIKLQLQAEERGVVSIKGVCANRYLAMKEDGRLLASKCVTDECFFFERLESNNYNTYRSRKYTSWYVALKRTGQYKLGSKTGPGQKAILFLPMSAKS

SMILES | composite z-score [1] | composite z-score [2] | composite z-score [3] | composite z-score [4] | composite z-score [5] | composite z-score [6] | z-score [7] | composite z-score (Lefty1) | composite z-score [8] | z-score [9] | composite z-score [10] | z-score [11] | z-score [12] | z-score [13] | z-score [14] | composite z-score [15] | composite z-score [16] | composite z-score (Torsin-1A (Homo sapiens) [17]) | composite z-score (Torsin-1A (Homo sapiens) [18]) | composite z-score [19]
O=C1OCCC=C[C@H]2OC34C=CCN(Cn5nnc6ccccc65)C(=O)[C@H]3N(CCCO)C(=O)[C@@H]4C12 (stereo not given in full) | -0.0275 | -1.46 | -0.519 | -0.975 | -0.676 | -0.446 | -0.9 | -0.935 | -0.0152 | 0.0251 (inactive) | -0.197 | -2.61 (inactive) | -0.413 (inactive) | -0.903 (inactive) | -0.242 (inactive) | -1.01 | -0.161 | -0.444 | -2.04 | -0.128
COC(=O)c1c(CC[C@@H](CO)NC(=O)N2CCC[C@H]2Cn2cc(C3(O)CCCCC3)nn2)oc(C(C)=O)c1C(=O)OC | 0.794 | 0.759 | -0.0763 | 0.888 | 0.745 | 1.59 | -0.403 | 1.39 | -0.0239 | 0.97 (inactive) | -0.0505 | -0.257 (inactive) | -0.156 (inactive) | 0.498 (inactive) | 0.306 (inactive) | 0.429 | -0.0448 | 0.666 | 0.895 | 1.44
COc1ccc(C#Cc2ccc3c(c2)[C@]2(C(=O)N3)[C@H](c3ccc(OCCO)cc3)N3[C@H](c4ccccc4)[C@H](c4ccccc4)OC(=O)[C@H]3[C@@H]2C(=O)NC[C@H](O)c2ccccc2)cc1 | 0.825 | 1.23 | 0.116 | 0.928 | 0.789 | 1.05 | -1.54 | 0.906 | 0.887 | -0.0696 (inactive) | 0.501 | -2.47 (inactive) | -0.506 (inactive) | -0.491 (inactive) | -0.808 (inactive) | 0.777 | 0.122 | -0.0854 | 0.327 | 1.32
CCOC(=O)C[C@H]1[C@H](OC(=O)c2cc3ccccc3oc2=O)[C@@H](NC(=O)CC(C)C)c2cc(OCCCO)ccc2N1C(=O)c1ccc2ccccc2n1 | 0.672 | 0.686 | 0.223 | 0.807 | 1.03 | 1.51 | -0.551 | 0.903 | 0.0235 | 0.425 (inactive) | -0.0457 | 0.152 (inactive) | 0.152 (inactive) | 4.46 (inactive) | 0.446 (inactive) | 0.138 | -0.128 | -0.0914 | 0.234 | 1.41
CCCC=C(CCC)[C@@H](NS(=O)(=O)CC12CCC(CC1=O)C2(C)C)c1ccc(C(=O)OC)cc1 (stereo not given in full) | 1.33 | 0.71 | 0.187 | 0.0749 | 0.107 | -0.056 | 0.237 | 0.134 | 0.301 | 2.15 (inactive) | 0.0202 | -0.816 (inactive) | -1.06 (inactive) | -0.572 (inactive) | 0.0711 (inactive) | 0.333 | 0.361 | 0.924 | 0.792 | 0.31
CCCC#C[Si](O[C@H](CC)c1cn([C@H](C)c2ccccc2)nn1)(C(C)C)C(C)C | 0.439 | 0.625 | 0.986 | 0.856 | 0.297 | 0.484 | 1.04 | 0.23 | 0.06 | -1.08 (inactive) | 0.0759 | -0.746 (inactive) | -0.616 (inactive) | -0.621 (inactive) | -0.929 (inactive) | -0.121 | 0.143 | 0.575 | 0.95 | 0.275
C=C[C@@H](OC)[C@H](OC(=O)Nc1ccc(OC)cc1)c1ccc(O)c(F)c1 | 0.0143 | -0.0707 | 0.0004 | -0.808 | 1.2 | 0.659 | -0.116 | 1.35 | -0.251 | -3.89 (inactive) | -0.182 | -2.63 (inactive) | -0.238 (inactive) | 2.21 (inactive) | 1.53 (inactive) | -0.938 | -0.197 | 0.281 | -0.278 | 1.96
O=C1OCCC/C=C\[C@H]2OC34C=CCN(c5ccc6ccccc6c5)C(=O)[C@H]3N(CCO)C(=O)[C@@H]4C12 (stereo not given in full) | -0.218 | -0.637 | -0.774 | -2.11 | -1.2 | -0.634 | -0.817 | -1.22 | 1.13 | 0.235 (inactive) | -0.325 | 0.43 (inactive) | 0.515 (inactive) | 0.601 (inactive) | -0.183 (inactive) | -1.2 | -0.299 | -0.427 | -0.839 | -0.59
CCCN1C(=O)[C@@]2(Cc3ccccc31)N=C(c1ccc(OCCCO)cc1)O[C@H]2c1ccccc1 | 0.293 | 1.17 | 0.881 | 0.829 | 1.23 | 1.31 | 1.69 | 0.256 | 0.801 | -3.25 (inactive) | 1.16 | -3.36 (inactive) | 0.849 (inactive) | 2.07 (inactive) | -0.0414 (inactive) | 0.469 | -0.016 | 1.71 | 1.34 | 1.01
